Experimental data published in PubChem BioAssay (NCATS).
Results filed as inconclusive are left out. Values without a mark were called inactive. Activity calls are given as the source filed them. Calls follow the shape of the dose curve; as a rule, active = well fitted cell-killing curve with a large enough effect; inconclusive = small, poorly fitted or top-dose-only effect, or effect the other way; inactive = no such curve, though single readings can be large or run the other way. Positions of bridges follow the written chain, without caps; N, C: chain ends. Non-standard residues stand in square brackets, D forms with d. Residues, ends and D or L forms follow the SMILES beside them. ξ: configuration not given here. *: point of attachment. Octanoyl(6-Me) = CCC(C)CCCCC(=O)*; ξThr(3R) = C[C@@H](O)C(N)C(=O)O; dDab = NCC[C@@H](N)C(=O)O; Dab = NCC[C@H](N)C(=O)O

experiment: Quantitative High-Throughput drug screen in 47 multiple myeloma cell lines against the NCATS MIPE library collection: KMS20_JCRB cell viability assay (AID 1918973); details: CellTiter-Glo ATP, 48 h; series mostly up to 45.8 µM; viability (% of DMSO): at the top concentration; also: nearly all actives have a fitted effect of over 45% in size
Description: PI: Beverly A. Mock Ph.D.
Laboratory of Cancer Biology and Genetics,
Center for Cancer Research, National Cancer Institute,
National Institute of Health, Bethesda, Maryland
Drug resistance and disease progression are common in multiple myeloma (MM) patients, underscoring the need for new therapeutic combinations. […] We hypothesized that effective combinations would reduce MYC expression and enhance p16 activity. […] These preclinical data identify potentially useful drug combinations for evaluation in drug-resistant MM and reveal potential mechanisms of combined drug sensitivity.
Described herein is the primary MIPE qHTS used to cherrypick compounds. Validated compounds were then further tested for potential synergistic activiy.
[1] Peat TJ, Gaikwad SM, Dubois W, Gyabaah-Kessie N, Zhang S, Gorjifard S, Phyo Z, Andres M, Hughitt VK, Simpson RM, Miller MA, Girvin AT, Taylor A, Williams D, D'Antonio N, Zhang Y, Rajagopalan A, Flietner E, Wilson K, Zhang X, Shinn P, Klumpp-Thomas C, McKnight C, Itkin Z, Chen L, Kazandijian D, Zhang J, Michalowski AM, Simmons JK, Keats J, Thomas CJ, Mock BA. Drug combinations identified by high-throughput screening promote cell cycle transition and upregulate Smad pathways in myeloma. Cancer Lett. 2023 Aug 1;568:216284. doi: 10.1016/j.canlet.2023.216284. Epub 2023 Jun 24. PMID: 37356470; PMCID: PMC10408729.
SEQUENCE No. (e.g., 1, 2, 3, etc.); […] (e.g., Cells, Incubation, Reagent, etc.); VALUE and DESCRIPTION.
1; Cells; 5 uL; white, solid bottom 1536-well Greiner assay plate.
2; Compounds; 23 nL; Kalypsis pin tool (Wako USA) equipped with a 1536-well pin head to transfer to the assay plates.
3; Incubation; 48 hours; 37C incubation.
4; Reagent;5uL; CellTiter Glo (Promega).
5; Detector; 425V; Luminescence; Viewlux PerkinElmer.
NOTES (numbers refer to Sequence numbers above)
1. The cell-based screening methods employed in this study were like those previously published. Briefly, the corresponding myeloma cell lines were screened in 1,536-well plates with 500 cells, 5-uL per well for inhibition of cell viability (assessed by measuring ATP levels with CellTiterGlo).
2. NCATS MIPE 4.0 library of approved and investigational drugs were added using the Kalypsis pin tool. Wells treated with DMSO only for 100% viability and media only wells for 0% viability were used as controls.
3. The assay plates were covered and incubated for 48 hours in a 37C, 5% CO2 incubator with controlled humidity.
4. After 48 hours, CellTilter-GloTM luminescent substrate mix (Promega) reagent was added to the assay plate and plates we incubated for 5 min at room temperature.
5. Signal was measured as median relative luminescence units on a ViewLux (PerkinElmer) multiplate reader.
[1] Heske CM, Davis MI, Baumgart JT, Wilson K, Gormally MV, Chen L, Zhang X, Ceribelli M, Duveau DY, Guha R, Ferrer M, Arnaldez FI, Ji J, Tran HL, Zhang Y, Mendoza A, Helman LJ, Thomas CJ. Matrix Screen Identifies Synergistic Combination of PARP Inhibitors and Nicotinamide Phosphoribosyltransferase (NAMPT) Inhibitors in Ewing Sarcoma. Clin Cancer Res. 2017 Dec 1;23(23):7301-7311. doi: 10.1158/1078-0432.CCR-17-1121. Epub 2017 Sep 12. PMID: 28899971; PMCID: PMC6636827.
Potency is read from the fitted curve at half-maximal effect.

Row | SMILES | Potency | viability (% of DMSO) [%]
1 | C[C@H](NCc1ccc(OCc2cccc(F)c2)cc1)C(N)=O | 2350 nM (active) | –
2 | Cc1cnc(Nc2ccc(N3CCN(C)CC3)cc2)nc1Nc1cccc(S(=O)(=O)NC(C)(C)C)c1 | 7430 nM (active) | –
3 | CCC(C)CCCCC(=O)N[C@@H](CCN)C(=O)NC(C(=O)N[C@H](CCN)C(=O)N[C@@H]1CCNC(=O)C([C@@H](C)O)NC(=O)[C@@H](CCN)NC(=O)[C@@H](CCN)NC(=O)[C@@H](CC(C)C)NC(=O)[C@H](Cc2ccccc2)NC(=O)[C@H](CCN)NC1=O)[C@@H](C)O (stereo partly drawn) ({Octanoyl(6-Me)}-[Dab][ξThr(3R)][dDab][dDab][Dab]F[dL][dDab][dDab][ξThr(3R)]; lactam 4-C) | – | 106
4 | CN1C(C(=O)Nc2ccccn2)=C(O)c2sc(Cl)cc2S1(=O)=O | 2090 nM (active) | –
5 | C=C1C(=O)O[C@H]2[C@@H]1CCC(C)=CCC[C@@]1(C)O[C@@H]21 | 1660 nM (active) | –
6 | CC[C@H](CC[C@@H](C)[C@H]1CC[C@H]2[C@@H]3CC=C4C[C@@H](O)CC[C@]4(C)[C@@H]3CC[C@]12C)C(C)C | – | 114
7 | COc1ccc2cc([S+]([O-])Cc3ncc(C)c(OC)c3C)nc2c1 | – | 117
8 | CC(C)(C)c1nc2c3cc[nH]c(=O)c3c3cc(F)ccc3c2[nH]1 | 1320 nM (active) | –
9 | CCOC(=O)C=C[C@H](C[C@@H]1CCNC1=O)NC(=O)[C@@H](CC(=O)[C@@H](NC(=O)c1cc(C)on1)C(C)C)Cc1ccc(F)cc1 | – | 115
10 | CNC(=O)Nc1ccc(-c2nc(N3CC4CCC(C3)O4)c3cnn(C4CCC5(CC4)OCCO5)c3n2)cc1 | 10.5 nM (active) | –
11 | FC(F)c1nc2ccccc2n1-c1nc(N2CCOCC2)nc(N2CCOCC2)n1 | 332 nM (active) | –
12 | CC(C)(O)CC[C@@H](O)[C@](C)(O)[C@H]1CC[C@@]2(O)C3=CC(=O)[C@@H]4C[C@@H](O)[C@@H](O)C[C@]4(C)[C@@H]3CC[C@]12C | – | 80.5
13 | CN[C@@H]1C[C@H]2O[C@@](C)([C@H]1OC)n1c3ccccc3c3c4c(c5c6ccccc6n2c5c31)C(=O)N[C@H]4O | 148 nM (active) | –
14 | Cn1c(Nc2ccc(C(F)(F)F)cc2)nc2cc(Oc3ccnc(-c4ncc(C(F)(F)F)[nH]4)c3)ccc21 | 11800 nM (active) | –
15 | CC[C@H]1OC(=O)[C@H](C)[C@@H](O[C@H]2C[C@@](C)(OC)[C@@H](O)[C@H](C)O2)[C@H](C)[C@@H](O[C@@H]2O[C@H](C)C[C@H](N(C)C)[C@@H]2O)[C@](C)(OC)C[C@@H](C)C(=O)[C@H](C)[C@@H](O)[C@]1(C)O | – | 95.2
16 | Oc1cc(-c2nc(-c3ccccc3)[nH]c2-c2ccncc2)ccc1Cl | 8330 nM (active) | –
17 | O=C1NC(=O)C(=Cc2ccc3nccc(-c4ccncc4)c3c2)S1 | 93.5 nM (active) | –
18 | O=C(CCCCCCC(=O)Nc1cccnc1)NO | 3320 nM (active) | –
19 | Cc1cnc(Nc2ccc(CN3CCOCC3)cc2)nc1Nc1cccc(S(=O)(=O)NC(C)(C)C)c1 | 2640 nM (active) | –
20 | CON=C(C(=O)N[C@@H]1C(=O)N2C(C(=O)O)=C(CSC(=O)c3ccco3)CS[C@H]12)c1csc(N)n1 | – | 106

Row | SMILES | Potency | viability (% of DMSO) [%]
21 | O=c1ccn([C@@H]2O[C@H](CO)[C@H](O)[C@@H]2F)c(=O)[nH]1 | – | 119
22 | N[C@H]1CN(c2c(F)cc3c(=O)c(C(=O)O)cn(C4C[C@@H]4F)c3c2Cl)CC12CC2 (stereo not given in full) | – | 95.9
23 | CC(=O)OCC(=O)[C@@]1(O)CC[C@H]2[C@@H]3CCC4=CC(=O)CC[C@]4(C)[C@@H]3C(=O)C[C@@]21C | – | 133
24 | COC1=C2C[C@@H](C)C[C@H](OC)[C@@H](O)[C@@H](C)C=C(C)[C@H](OC(N)=O)[C@@H](OC)C=CC=C(C)C(=O)NC(=CC1=O)C2=O | 41.8 nM (active) | –
25 | COc1ccc(S(=O)(=O)Nc2cccnc2Nc2ccc(O)cc2)cc1 | 83.3 nM (active) | –
26 | Cc1cnc(NC(=O)Nc2cc(Br)c(C)cc2OC[C@@H]2CNCCO2)cn1 | 5260 nM (active) | –
27 | CC(=O)SCC(Cc1ccccc1)C(=O)NCC(=O)OCc1ccccc1 (stereo not given) | 2350 nM (active) | –
28 | O=C1c2c(O)cccc2[C@@H]([C@@H]2O[C@H](CO)[C@@H](O)[C@H](O)[C@H]2O)c2cc(CO)cc(O)c21 | – | 114
29 | C[C@]12CC[C@@H]3c4ccc(O)cc4CC[C@H]3[C@H]1CC[C@H]2O | 18700 nM (active) | –
30 | N#CNC(=NCCCCCCOc1ccc(Cl)cc1)Nc1ccncc1 | 8330 nM (active) | –
31 | COc1cc(O)c2c(c1)C1OC1C[C@H](O)[C@H](O)C(=O)C=CC[C@H](C)OC2=O (stereo not given in full) | 1180 nM (active) | –
32 | O=C(c1ccc(F)cc1)N1CCC[C@H](c2nc(-c3ccc(F)cc3)no2)C1 | – | 100
33 | CN(N=O)C(=O)N[C@H]1C(O)OC(CO)[C@@H](O)[C@H]1O (stereo not given in full) | – | 77
34 | CC(C=CC1=C(C)CCCC1(C)C)=CC=CC(C)=CC(=O)Nc1ccc(O)cc1 | 15200 nM (active) | –
35 | Cc1ncc(-c2ccnc(Nc3ccc(S(C)(=O)=O)cc3)n2)n1C(C)C | 2350 nM (active) | –
36 | CC(C)C[C@H](NC(=O)[C@@H](NC(=O)c1cccc(-c2ccccc2)n1)[C@@H](C)O)B(O)O | 33.2 nM (active) | –
37 | c1coc(CNc2ncnc3nc[nH]c23)c1 | – | 69.5
38 | CC(C)n1cnc2c(NCCc3ccc(O)cc3)nc(-c3csc4ccccc34)nc21 | 7430 nM (active) | –
39 | C[C@H](O)[C@@H]1C(=O)N2C(C(=O)O)=C(S[C@@H]3CN[C@H](CNS(N)(=O)=O)C3)[C@@H](C)[C@@H]12 | – | 120
40 | Nc1ccc(C(=O)Nc2cccc(-c3nc(N4CCOCC4)c4oc5ncccc5c4n3)c2)cn1 | 1480 nM (active) | –
